# Inconclusive results are not listed. Calls of active or inactive are those of the source. The call rests on the fitted dose curve; in most records, active means well fitted inhibition curve with a large enough effect; inconclusive means small, poorly fitted or top-dose-only effect; inactive means flat fitted curve, though single readings scatter.
# Tests used:
# [1] = qHTS for identification of novel therapeutic agents for treatment of microphthalmiaassociated transcription factor (MiT) renal cell carcinoma (RCC) (AID 1963991); conditions: CellTiter-Glo, 48 h, stronger effect = lower value
# Summary of the method: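 Three TFE3-fusion RCC cell lines (UOK109, UOK124, UOK145), 500 cells/well, were exposed to the 1912-compound MIPE 4.0 library for 48 hours at 37 C. Viability was read by CellTiter-Glo luminescence, normalised to DMSO (100%) and empty wells (0%), with 11-concentration curve fits.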
# [2] = qHTS profiling for inhibitors of Plasmodium falciparum proliferation (AID 504749); further: nearly all actives have a fitted effect of over 60% in size; further: potency means the concentration at half of the fitted maximal effect;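 on activity, negative = inhibition: 0% = DMSO vehicle and full inhibition = artemisinin control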; conditions: P. falciparum in erythrocytes, SYBR Green DNA, 72 h
# Summary of the method: (§1)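 Quantitative HTS: compounds pinned into medium, infected erythrocytes added (0.3% parasitemia, 2.5% hematocrit), 72 h culture at 37 C under 5% CO2. Saponin/Triton lysis with SYBR Green I, overnight RT, then fluorescence read.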
# 3D7 = assay: as above; conditions: P. falciparum in erythrocytes, SYBR Green DNA, 72 h; series mostly up to 28.7 µM
# Summary of the method: as §1
# 7G8 = assay: as above; conditions: P. falciparum in erythrocytes, SYBR Green DNA, 72 h; series mostly up to 28.7 µM
# Summary of the method: as §1
# AA1029 = assay: as above; conditions: P. falciparum in erythrocytes, SYBR Green DNA, 72 h; series mostly up to 28.7 µM
# Summary of the method: as §1
# AS120 = assay: as above; conditions: P. falciparum in erythrocytes, SYBR Green DNA, 72 h; series mostly up to 28.7 µM
# Summary of the method: as §1
# ATS189 = assay: as above; conditions: P. falciparum in erythrocytes, SYBR Green DNA, 72 h; series mostly up to 28.7 µM
# Summary of the method: as §1
# ATS95 = assay: as above; conditions: P. falciparum in erythrocytes, SYBR Green DNA, 72 h; series mostly up to 28.7 µM
# Summary of the method: as §1
# C2A = assay: as above; conditions: P. falciparum in erythrocytes, SYBR Green DNA, 72 h; series mostly up to 28.7 µM
# Summary of the method: as §1
# CP185 = assay: as above; conditions: P. falciparum in erythrocytes, SYBR Green DNA, 72 h; series mostly up to 28.7 µM
# Summary of the method: as §1
# [3] = TFE3-RCC UOK109 viability, measured here: UOK109 Z-AUC
# [4] = TFE3-RCC viability, measured here: UOK124 Z-AUC
# [5] = TFE3-RCC viability, measured here: UOK145 Z-AUC
# [6] = at 28.7 µM (top of the series), parasite line A
# [7] = at 28.7 µM (top of the series), parasite line B
# [8] = at 12.8 µM (top of the series), parasite line B
SMILES,"z-score [1, 3]","z-score [1, 4]","z-score [1, 5]","activity, negative = inhibition [2, 6]","activity, negative = inhibition [2, 7]",Potency (3D7),Potency (7G8),Potency (AA1029),Potency (AS120),Potency (ATS189),Potency (ATS95),Potency (C2A),Potency (CP185),Potency ([2]; parasite line A),Potency ([2]; parasite line B),"activity, negative = inhibition [2, 8]","activity, negative = inhibition ([2]; at 12.8 µM (top of the series), parasite line A)"
CCOCC(O)COc1ccc(NC(=O)CC[S+](C)C)cc1 (configuration not stated),0.123,0.296,0.104,8.74% (inactive),4.77% (inactive),inactive,inactive,inactive,inactive,inactive,inactive,inactive,inactive,,,,
N[C@@H](C(=O)N[C@@H]1C(=O)N2C(C(=O)O)=C(Cl)CS[C@H]12)c1ccccc1,1.18,0.137,0.843,10% (inactive),-2.02% (inactive),inactive,inactive,inactive,inactive,inactive,inactive,inactive,inactive,,,,
CCOc1cc(N)c(Cl)cc1C(=O)NCC1CN(Cc2ccc(F)cc2)CCO1 (configuration not stated),-0.211,0.779,0.352,,,,11.2 µM (active),12.6 µM (active),8.91 µM (active),5.01 µM (active),10 µM (active),11.2 µM (active),10 µM (active),2.51 µM (active),11.2 µM (active),,
NC(=O)N1c2ccccc2CC(=O)c2ccccc21,0.211,0.361,-0.025,-5.05% (inactive),-8.83% (inactive),inactive,inactive,inactive,inactive,inactive,inactive,inactive,inactive,,,,
CC(C)(C#N)c1cc(Cn2cncn2)cc(C(C)(C)C#N)c1,0.558,0.63,0.487,5.33% (inactive),14.1% (inactive),inactive,inactive,inactive,inactive,inactive,inactive,inactive,inactive,,,,
COc1ncnc(NS(=O)(=O)c2ccc(N)cc2)c1OC,0.466,0.339,0.671,-18.9% (inactive),11.3% (inactive),,inactive,inactive,inactive,inactive,inactive,inactive,inactive,,,,
CCn1cc(C(=O)O)c(=O)c2cc(F)c(N3CCN(C)CC3)cc21,0.77,0.298,0.753,,-21.5% (inactive),inactive,,,,,,,,,,,
Cc1oc(=O)oc1CN1CCN(c2cc3c(cc2F)c(=O)c(C(=O)O)c2n3C(C)S2)CC1 (configuration not stated),0.77,0.785,0.456,,,11.2 µM (active),3.98 µM (active),6.31 µM (active),11.2 µM (active),8.91 µM (active),12.6 µM (active),10 µM (active),10 µM (active),11.2 µM (active),8.91 µM (active),,
O=C(O)c1cn(C2CC2)c2cc(N3CCNCC3)c(F)cc2c1=O,1.77,0.661,1.11,,,inactive,3.16 µM (active),,,inactive,,inactive,,,,-28.9% (inactive),
CCN(C)C(=O)Oc1cccc([C@H](C)N(C)C)c1,0.893,0.446,1.29,3.53% (inactive),1.69% (inactive),inactive,inactive,inactive,inactive,inactive,inactive,inactive,inactive,,,,
NC(N)=NC(N)=NCCc1ccccc1,,,,,-17% (inactive),inactive,inactive,inactive,inactive,inactive,inactive,inactive,inactive,,,-8.82% (inactive),-25.4% (inactive)
C#CCN[C@@H]1CCc2ccccc21,0.682,0.222,0.635,16.7% (inactive),9.12% (inactive),inactive,inactive,inactive,inactive,inactive,inactive,inactive,inactive,,,,
CC(N)C12CC3CC(CC(C3)C1)C2 (configuration not stated),0.00344,0.654,0.503,7.36% (inactive),-12% (inactive),,,,,,,inactive,,,,,
CN1CCN(c2c(F)cc3c(=O)c(C(=O)O)cn(CCF)c3c2F)CC1,1.29,-0.24,0.785,1.69% (inactive),7.79% (inactive),inactive,inactive,inactive,inactive,inactive,inactive,inactive,inactive,,,,
CCC(C)(C)c1ccc(CC(C)CN2C[C@@H](C)O[C@@H](C)C2)cc1 (some centres not stated),0.00856,0.0457,1.19,-5% (inactive),-10.4% (inactive),,10 µM (active),inactive,inactive,inactive,inactive,inactive,inactive,,,,
COc1cccc(N(C)C(=S)Oc2ccc3c(c2)CCCC3)n1,0.559,0.578,1.67,-29.5% (inactive),-22.3% (inactive),,,inactive,,inactive,inactive,inactive,inactive,,,,
OC(Cn1cncn1)(Cn1cncn1)c1ccc(F)cc1F,0.751,0.906,-0.107,5.43% (inactive),,inactive,inactive,inactive,inactive,inactive,inactive,inactive,inactive,,,,

# From PubChem BioAssay (NCATS)
